For nine molecules, growth inhibition results are on record in PubChem BioAssay (NCI).

Test [1] in a line: NCI Yeast Anticancer Drug Screen. Data for the rad50 strain (AID 155).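 Also: 0% = growth of vehicle-only cultures of the same strain.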 The following applies: S. cerevisiae rad50 strain growth inhibition, hits give high values. An outline of the steps:
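Cells are treated with compound, grown, and their growth is then scored against vehicle-only cultures of the same repair-deficient yeast strain.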

Test [2] can be described thus: NCI Yeast Anticancer Drug Screen. Data for the mec2-1 strain (AID 157). The following applies: S. cerevisiae mec2-1 strain, hits give high values. Put shortly:
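mec2-1 yeast strain, carrying an alteration in DNA damage repair or cell cycle control, was exposed to compounds; growth inhibition was measured relative to vehicle-treated controls.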

Test [3] in a line: NCI Yeast Anticancer Drug Screen. Data for the sgs1 mgt1 strain (AID 161).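 Also: 0% = growth of cultures given vehicle only.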 The following applies: S. cerevisiae sgs1 mgt1 strain, hits give high values. Put shortly: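 Compounds are added to genetically altered yeast, and growth is compared with cultures given vehicle alone to give percent inhibition.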
Test [4] is described as follows: NCI Yeast Anticancer Drug Screen. Data for the cln2 rad14 strain (AID 165).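 Also: 0% = growth equal to vehicle treated cultures.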 To be noted: S. cerevisiae cln2 rad14 strain, hits give high values. Put shortly:
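Yeast carrying cln2 and rad14 alterations (cell cycle control and DNA damage repair) were exposed to compounds. Growth inhibition was measured against vehicle-treated controls.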

Test [5] in a line: NCI Yeast Anticancer Drug Screen. Data for the bub3 strain (AID 167). The following applies: S. cerevisiae bub3 mutant strain, hits give high values. An outline of the steps: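 Part of a panel of yeast mutants defective in DNA damage repair or cell cycle regulation. Each strain is grown with compound, and inhibition is calculated relative to solvent-treated cultures.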
Test [6] can be described thus: NCI Yeast Anticancer Drug Screen. Data for the mlh1 rad18 strain (AID 175). To be noted: S. cerevisiae mlh1 rad18 strain growth inhibition, hits give high values. An outline of the steps:
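Growth inhibition of the yeast strain was measured after compound exposure and expressed relative to vehicle-treated controls. The strain carries defined defects in DNA damage repair.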

Where [7] appears, read: at 5.0 µM (retest, dose inferred, filed as 0.5).
The mark [8] stands for this setting: at 50.0 µM (retest, dose inferred, filed as 5.0).

This is part of a sample that, as a whole, favours compounds with a hit. Of some 79,000 tested, about 15% had one in any assay. Unmarked numbers belong to inactive results. The source made the active and inactive calls. Rule as the data show it: active = growth inhibition above about 70%; inactive = the rest.

As for `N/C(=N\OC1(c2ccccc2)OC(=O)C(=O)/C1=C(/O)c1ccccc1)c1ccccc1` (configuration not stated), the growth inhibition in test [1] (setting [7]) was 10%; in test [1] (setting [8]), 97% (active); in test [1] (at 50.0 µM), 98% (active); in test [2] (setting [7]), 8%; in test [2] (setting [8]), 89% (active); in test [2] (at 50.0 µM), 98.5% (active). Moreover, the growth inhibition in test [3] (setting [7]) was 13%; in test [3] (setting [8]) it was 87% (active); in test [3] (at 50.0 µM) it was 96.6% (active); in test [4] (setting [7]), 0%; in test [4] (setting [8]), 75% (active); in test [4] (at 50.0 µM), 78% (active). The growth inhibition is 7% in test [5] (setting [7]); 94% (active) in test [5] (setting [8]); 98.2% (active) in test [5] (at 50.0 µM); 4% in test [6] (setting [7]); 92% (active) in test [6] (setting [8]); 98.3% (active) in test [6] (at 50.0 µM).
As to `CCCCCCCCCc1ccc(OCC(O)CO)cc1` (configuration not stated), the growth inhibition in test [1] (setting [7]) is -3%; in test [1] (setting [8]), 98% (active); in test [1] (at 50.0 µM), 99.6% (active); in test [2] (setting [7]), -1%; in test [2] (setting [8]) it was 99% (active); in test [2] (at 50.0 µM) it was 99.7% (active). Moreover, the growth inhibition in test [3] (setting [7]) was 2%; in test [3] (setting [8]) it was 99% (active); in test [3] (at 50.0 µM), 99.8% (active); in test [4] (setting [7]), -11%; in test [4] (setting [8]), 98% (active); in test [4] (at 50.0 µM), 99.5% (active). Besides, the growth inhibition in test [5] (setting [7]) is -9%; in test [5] (setting [8]), 98% (active); in test [5] (at 50.0 µM), 99.8% (active); in test [6] (setting [7]), -4%; in test [6] (setting [8]), 98% (active); in test [6] (at 50.0 µM), 99.5% (active).
Regarding `CC(C)C(C)(C(=O)O)C(C)C`, the growth inhibition was 0% in test [1] (setting [7]); 1% in test [1] (setting [8]); 13.8% in test [1] (at 50.0 µM); 3% in test [2] (setting [7]); 2% in test [2] (setting [8]); 2.1% in test [2] (at 50.0 µM). For the same molecule, the growth inhibition was 2% in test [3] (setting [7]); 3% in test [3] (setting [8]); 5.6% in test [3] (at 50.0 µM); -3% in test [4] (setting [7]); 4% in test [4] (setting [8]); 67% in test [4] (at 50.0 µM). Also, the growth inhibition is -1% in test [5] (setting [7]); 0% in test [5] (setting [8]); -5.5% in test [5] (at 50.0 µM); 1% in test [6] (setting [7]); 0% in test [6] (setting [8]); 2.75% in test [6] (at 50.0 µM).
With `Cc1c(-c2ccccc2)sc(/N=C/c2cc(Br)cc(Br)c2O)c1C#N`, the growth inhibition in test [1] (setting [7]) is -17%; in test [1] (setting [8]), 63%; in test [1] (at 50.0 µM), 5.9%; in test [2] (setting [7]), 10%; in test [2] (setting [8]), 34%; in test [2] (at 50.0 µM), 25.3%. The growth inhibition was 15% in test [3] (setting [7]); 84% (active) in test [3] (setting [8]); 29% in test [3] (at 50.0 µM); 11% in test [4] (setting [7]); 12% in test [4] (setting [8]); 10.8% in test [4] (at 50.0 µM). Besides, the growth inhibition was 5% in test [5] (setting [7]); 75% (active) in test [5] (setting [8]); 19.2% in test [5] (at 50.0 µM); 10% in test [6] (setting [7]); 60% in test [6] (setting [8]); 62.9% in test [6] (at 50.0 µM).
Consider `COc1cc[c]([Sn]([c]2ccc(OC)cc2)([c]2ccc(OC)cc2)[c]2ccc(OC)cc2)cc1`, for which the growth inhibition in test [1] (setting [7]) was 1%; in test [1] (setting [8]), 1%; in test [1] (at 50.0 µM) it was 80.5% (active); in test [2] (setting [7]), 6%; in test [2] (setting [8]), 6%; in test [2] (at 50.0 µM), 85.3% (active). Besides, the growth inhibition was -5% in test [3] (setting [7]); -5% in test [3] (setting [8]); 80.8% (active) in test [3] (at 50.0 µM); -9% in test [4] (setting [7]); -9% in test [4] (setting [8]); 85.8% (active) in test [4] (at 50.0 µM). In addition, the growth inhibition in test [5] (setting [7]) is 6%; in test [5] (setting [8]), 6%; in test [5] (at 50.0 µM), 82.3% (active); in test [6] (setting [7]) it was -14%; in test [6] (setting [8]), -14%; in test [6] (at 50.0 µM) it was 78.8% (active).
For `c1nc2nc(N3CCOCC3)nc(N3CCCCC3)c2[nH]1`, the growth inhibition was -22% in test [1] (setting [7]); -14% in test [1] (setting [8]); -1.35% in test [1] (at 50.0 µM); -18% in test [2] (setting [7]); -18% in test [2] (setting [8]); 3.25% in test [2] (at 50.0 µM). The growth inhibition in test [3] (setting [7]) was 2%; in test [3] (setting [8]) it was 2%; in test [3] (at 50.0 µM) it was 2.45%; in test [4] (setting [7]), -2%; in test [4] (setting [8]), 0%; in test [4] (at 50.0 µM) it was 6.7%. In addition, the growth inhibition in test [5] (setting [7]) is -1%; in test [5] (setting [8]), -9%; in test [5] (at 50.0 µM) it was -43.2%; in test [6] (setting [7]) it was -19%; in test [6] (setting [8]), 10%; in test [6] (at 50.0 µM), -0.15%.
As to `Cc1ccc[n+](CC(=O)C2CCC3C4CC=C5CC(O)CCC5(C)C4CCC23C)c1` (configuration not stated), the growth inhibition in test [1] (setting [7]) was 2%; in test [1] (setting [8]) it was 28%; in test [1] (at 50.0 µM), 95.4% (active); in test [2] (setting [7]), 1%; in test [2] (setting [8]), 24%; in test [2] (at 50.0 µM), 98.2% (active). Further, the growth inhibition in test [3] (setting [7]) was 5%; in test [3] (setting [8]), 64%; in test [3] (at 50.0 µM), 98.8% (active); in test [4] (setting [7]) it was 6%; in test [4] (setting [8]), 25%; in test [4] (at 50.0 µM), 90.1% (active). Moreover, the growth inhibition in test [5] (setting [7]) is 3%; in test [5] (setting [8]), 27%; in test [5] (at 50.0 µM), 96.8% (active); in test [6] (setting [7]), -4%; in test [6] (setting [8]) it was 24%; in test [6] (at 50.0 µM), 98% (active).
Turning to `CCCCCCCCCCN(CCCCCCCCCC)CC(O)c1cc(-c2ccccc2)nc2ccccc12` (configuration not stated), the growth inhibition in test [1] (setting [7]) is -1%; in test [1] (setting [8]), 74% (active); in test [1] (at 50.0 µM) it was 36.2%; in test [2] (setting [7]), -2%; in test [2] (setting [8]), 34%; in test [2] (at 50.0 µM), 21.9%. Moreover, the growth inhibition was -22% in test [3] (setting [7]); 93% (active) in test [3] (setting [8]); 38.8% in test [3] (at 50.0 µM); 0% in test [4] (setting [7]); 26% in test [4] (setting [8]); -18.1% in test [4] (at 50.0 µM). Besides, the growth inhibition in test [5] (setting [7]) was 0%; in test [5] (setting [8]), 58%; in test [5] (at 50.0 µM) it was 26.9%; in test [6] (setting [7]), 4%; in test [6] (setting [8]), 57%; in test [6] (at 50.0 µM) it was 55%.
As for `Cc1ccc(/C=C2\CCCC(CN(C)C)C2=O)cc1` (configuration not stated), the growth inhibition in test [1] (setting [7]) was -12%; in test [1] (setting [8]), 95% (active); in test [1] (at 50.0 µM), 61.5%; in test [2] (setting [7]) it was -4%; in test [2] (setting [8]), 99% (active); in test [2] (at 50.0 µM), 62.5%. Further, the growth inhibition in test [3] (setting [7]) was -16%; in test [3] (setting [8]), 96% (active); in test [3] (at 50.0 µM), 78.5% (active); in test [4] (setting [7]), 6%; in test [4] (setting [8]) it was 97% (active); in test [4] (at 50.0 µM), 41.4%. Also, the growth inhibition in test [5] (setting [7]) is -31%; in test [5] (setting [8]), 99% (active); in test [5] (at 50.0 µM), 49.3%; in test [6] (setting [7]), -13%; in test [6] (setting [8]) it was 96% (active); in test [6] (at 50.0 µM) it was 52.4%.
